Measured values as given in PubChem BioAssay AID1063 (University of Pittsburgh Molecular Library Screening Center, 2008).
The whole screen tested about 200,000 compounds, of which about 18,000 (9%) were called active. This excerpt belongs to a sample that is enriched for actives. Values without a mark were called inactive. No stated cut-off is given here; in the data, active means inhibition above about 50%; inactive means the rest.

Assay: antileishmanial activity against promastigotes – primary screen (AID 1063);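 further: promastigotes grown with compound for 44 hours at 28 °C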
Conditions: Leishmania major promastigotes, resazurin fluorescence viability; at 10 µM; hits give high values
`CCOC(=O)Cn1nnnc1C` showed an inhibition of -3.4%. `Nc1[nH]c(=S)nc2nc(-c3ccccc3)c(-c3ccccc3)nc12` showed an inhibition of 29.6%. `CCC1CCc2c(sc(NC(C)=O)c2C#N)C1` (stereo not given) gave an inhibition of -3.49%. Compound `CN(c1ccc(OCC(=O)OCC(=O)Nc2cccc([N+](=O)[O-])c2)cc1)S(=O)(=O)c1ccc(F)cc1` has an inhibition of -5.95%. `CCOc1ccccc1N1CCN(C(=O)COc2ccc3c(C)cc(=O)oc3c2)CC1` gave an inhibition of 43.7%. With `N#Cc1ccc(N2Cc3ccccc3/C2=N/C(=O)Nc2ccc(Cl)cc2)cc1` the inhibition was 71.6% (active). For `c1ccc(-c2nc(NCc3ccco3)c3ccccc3n2)cc1`, the inhibition was 66.3% (active). With `Cc1cc(/C=C2/C(=N)N3C(=NC2=O)SN=C3S(C)(=O)=O)c(C)n1-c1ccccc1` the inhibition was 3.11%. `Cc1ccc2c(c1)C1CN(C)CCC1N2C(=S)Nc1ccc(Cl)cc1Cl` (stereo not given) gave an inhibition of 31.9%. `O=C(Nc1ccc(S(=O)(=O)N2CCc3ccccc3C2)cc1)c1ccccc1` showed an inhibition of -4.05%. Work on `O=C(CN1C(=O)CC(c2ccccc2)S(=O)(=O)c2ccccc21)NC1CCCC1` (stereo not given) yielded an inhibition of 5.62%. With `CCC(=O)c1ccc(N2CCN(C(=O)c3cc([N+](=O)[O-])ccc3F)CC2)c(F)c1` the inhibition was 12.8%. For `O=C(CSc1ccc(-c2ccc(F)cc2)nn1)Nc1ccc2c(c1)OCCO2`, the inhibition was -7%. `COc1ccc(N2CCN(CCCNC(=O)C3CCN(S(=O)(=O)N4CCOCC4)CC3)CC2)cc1` gave an inhibition of -4.04%. With `CC(C)c1nc(N2CCOCC2)c(C#N)c2c1COC(C)(C)C2` the inhibition was 4.48%. Work on `COc1ccc(C)cc1NC(=O)Nc1ccccc1SC` yielded an inhibition of 10.1%. In the case of `Cc1cc(C)n(CC(=O)Nc2ccc([N+](=O)[O-])cc2)n1`, the inhibition is reported as -2.52%. Compound `Cn1c(=O)c2c(ncn2CCc2ccccc2)n(C)c1=O` has an inhibition of -0.5%. `O=C(c1ccc(CSc2ccccc2)cc1)N1CCCCCC1` showed an inhibition of -6.75%. In the case of `CCOCCCN(C(=O)Cn1nnc(-c2ccc(OC)c(OC)c2)n1)C(CC)C(=O)NC1CCCC1` (stereo not given), the inhibition is reported as -1.34%. Work on `O=C(CN1CCN(c2ccccc2F)CC1)c1ccc2c(c1)OCO2` yielded an inhibition of 8.93%. With `COCCNc1nc(-n2nc(C)cc2C)nc2sc3c(c12)CCCC3` the inhibition was 64% (active). `CC(C)CCC(C)NC(=O)c1ccc2nccnc2c1` (stereo not given) showed an inhibition of 11.2%. `CC(=O)NC(Cc1ccc(F)c(F)c1)C(=O)NC1CCN(C(=O)c2ccc(C)cc2)CC1` (stereo not given) showed an inhibition of -6.89%. Work on `CS(=O)(=O)N(CC(=O)Nc1ccc(Cl)c(Cl)c1)C1CCCCC1` yielded an inhibition of 15.8%. `COc1cc(NS(=O)(=O)c2ccc(NC(=O)c3ccc(S(=O)(=O)N4CCCCC4)cc3)cc2)ncn1` gave an inhibition of -2.97%. With `Cc1cc(C)cc(N(CC(=O)NCCSCc2ccco2)S(C)(=O)=O)c1` the inhibition was -4.83%. `O=C1NCC(=O)N(Cc2ccccc2)/C1=C/c1ccccc1` showed an inhibition of -0.36%. Work on `CC(=O)c1ccc(NC(=O)Nc2ccc([N+](=O)[O-])cc2C)cc1` yielded an inhibition of -1.56%. `Cc1nn(-c2ncc(C(F)(F)F)cc2Cl)c(=O)n1-c1ccccc1` gave an inhibition of -12.9%. With `CCc1c(O)nc(SCC(=O)N2CCCCC2)n(-c2ccccc2C)c1=O` the inhibition was 1%. With `CN(C)CCN=c1cc(-c2ccccc2)oc2ccc(Cl)cc12` the inhibition was 63% (active). `CCN(CC(=O)NCCc1ccccc1)S(=O)(=O)c1ccccc1` gave an inhibition of 5.3%. For `CCN1/C(=C/c2ccc3ccc(C)cc3[n+]2CC)Sc2ccccc21`, the inhibition was 100% (active). For `O=c1[nH]c(CCl)nc2cc(-c3ccc(Cl)cc3)sc12`, the inhibition was 96.9% (active). In the case of `O=C(Cc1ccccc1)N1CCN(S(=O)(=O)c2ccc([N+](=O)[O-])cc2)CC1`, the inhibition is reported as 5.24%. `CCCCCCCNc1nc(Cl)nc(NCCO)n1` gave an inhibition of -8.89%. `COc1cc(OC)c(C2=NOC(C(=O)Nc3c(C)n(C)n(-c4ccccc4)c3=O)C2)cc1Cl` (stereo not given) gave an inhibition of -5.3%. `CC1CC1C(=O)OCC(=O)c1c(N)n(C)c(=O)n(C)c1=O` (stereo not given) showed an inhibition of -4.6%. Work on `CN(Cc1ccccc1)Cc1ccccc1F` yielded an inhibition of -3.21%. In the case of `O=C1c2cccc3c([N+](=O)[O-])ccc(c23)C(=O)N1CC1CCCO1` (stereo not given), the inhibition is reported as 101% (active). In the case of `N#CC1=C(SCc2ccc(C#N)cc2)N=C(N)C(c2nc(-c3ccccc3)cs2)C12CCCCC2` (stereo not given), the inhibition is reported as 98% (active). In the case of `COc1cccc(NC(=O)c2ccc(Cn3cc([N+](=O)[O-])cn3)o2)c1`, the inhibition is reported as 47.4%. For `O=[N+]([O-])c1ccccc1NCc1ccc(Cl)cc1`, the inhibition was -7.18%. With `O=C(C1CCN(S(=O)(=O)c2ccc(Br)s2)CC1)N1CCN(C2CCCCC2)CC1` the inhibition was 59.6% (active). `O=C(CSCC(=O)Nc1cccc([N+](=O)[O-])c1)Nc1ccccc1` showed an inhibition of 4.18%. Compound `Cc1nc2cc(NC(=O)NC3CC3)ccc2n1C` has an inhibition of -6.22%. Work on `O=C(N/N=C/c1cc2c(cc1Br)OCO2)C1COc2ccccc2O1` (stereo not given) yielded an inhibition of 38%. With `COc1ccc(CCN(C(=O)COc2ccccc2)c2nc(-c3ccccc3)cs2)cc1OC` the inhibition was 52.1% (active). In the case of `Cc1nc2cc(NCc3cccs3)ccc2n1C`, the inhibition is reported as 9.59%. In the case of `CCCOc1ccc(C2NC(=O)NC(c3ccccc3)=C2C(C)=O)cc1OCC` (stereo not given), the inhibition is reported as 71.8% (active). Work on `CC(=O)c1cccc(-n2nnnc2SCC(=O)NNC(=O)C2CCCCC2)c1` yielded an inhibition of -7.09%. Work on `CN(C(=O)COc1ncnc2c1cnn2-c1ccccc1)C1CCCCC1` yielded an inhibition of 0.81%. `O=C(NCCSCc1ccccc1)c1ccc(Cl)c(S(=O)(=O)N2CCOCC2)c1` gave an inhibition of 5.02%. Compound `O=C(O)CCCCOn1ccnc1` has an inhibition of -5.36%. For `C/C(=N\NC(=S)NCc1ccccc1)c1ccc(Cl)cc1`, the inhibition was 1.34%. For `CCOc1ccccc1Oc1cn[nH]c1-c1ccc(OC)cc1O`, the inhibition was 50.6% (active). `CCCC1NC(=S)NC(C)=C1C(C)=O` (stereo not given) showed an inhibition of -12.4%. `O=C(CCSc1ccccc1)N1CCN(c2ccccc2F)CC1` gave an inhibition of -5.13%. Work on `COc1cccc(C(=O)Oc2cc(C)[nH]c(=O)c2[N+](=O)[O-])c1` yielded an inhibition of 5.78%. Compound `Cc1ccccc1NS(=O)(=O)CCCCC(Cl)(Cl)Cl` has an inhibition of 5.47%. `S=C(NCc1ccco1)Nc1ccc2c(c1)OCCO2` showed an inhibition of -4.58%. `N#Cc1ccc(C(=O)Nc2cccc3cccnc23)c(F)c1` gave an inhibition of -0.23%. In the case of `CN(C)c1ccc(/C=C/C(=O)c2ccc(C(C)(C)C)cc2)cc1[N+](=O)[O-]`, the inhibition is reported as 27.1%. For `CC(=O)Nc1cccc(C(=O)Nc2nc(C)cs2)c1`, the inhibition was 11.8%. Compound `CCc1ccccc1NC(=O)CN(c1ccc(OC)cc1OC)S(=O)(=O)c1ccccc1[N+](=O)[O-]` has an inhibition of 27.7%. `O=C(Nc1ccc(S(=O)(=O)N2CCCC2)cc1Cl)C1=COCCO1` showed an inhibition of 13.3%. `CCc1ccc(NC(=O)Cn2nc(C)c([N+](=O)[O-])c2C)cc1` showed an inhibition of 6.59%. `Cc1cc(Br)ccc1NC(=O)C1CCCO1` (stereo not given) gave an inhibition of -3.76%. With `Cc1c(Br)c([N+](=O)[O-])nn1CC(=O)N1CCN(Cc2ccccc2)CC1` the inhibition was 0.53%. For `CCOC(=O)/C(C#N)=C/c1ccc(N2CCCCC2)cc1`, the inhibition was -8.77%. For `CCOc1cc(C2C(C(=O)OC(C)C)=C(C)NC3=C2C(=O)CCC3)cc([N+](=O)[O-])c1O` (stereo not given), the inhibition was 8.32%. Compound `Cc1ccc(NC(=O)CSc2nnc(CNC(=O)c3ccccc3F)o2)cc1` has an inhibition of -3.87%. In the case of `COc1ccc(-c2csc(N3CCN(Cc4ccc5c(c4)OCO5)CC3)n2)cc1`, the inhibition is reported as 76.3% (active). With `Cc1ccnc(SCC(N)=O)n1` the inhibition was -7.56%. In the case of `CCOC(=O)C1=C(C)Nc2sc(C(=O)c3ccc(Br)cc3)c(N)c2C1c1ccc(C(=O)OC)cc1` (stereo not given), the inhibition is reported as 94.8% (active). `COC(=O)C(NS(=O)(=O)c1ccc(F)cc1)c1ccccc1` (stereo not given) showed an inhibition of -1.84%. In the case of `O=C(Nc1nnc(Cc2ccc(Cl)cc2)s1)c1cccnc1`, the inhibition is reported as -10.8%. For `Cc1cc(-c2csc(N)n2)c(C)n1Cc1ccccc1`, the inhibition was 7.08%. In the case of `CCCCCC1CCC(c2nnc(SCC(C)=O)o2)CC1` (stereo not given), the inhibition is reported as -9.46%. For `O=C(NNC(=S)NCCCN1CCOCC1)c1ccncc1`, the inhibition was -2.18%. `COc1ccc(/C(N)=N/OC(=O)Cc2ccccc2)cc1` showed an inhibition of -6.43%. With `O=C(Nc1ccc2ccccc2c1)Nc1ccc2snnc2c1` the inhibition was 100% (active). For `CC(=O)Nc1nc2ccccc2n1Cc1ccc(C)cc1`, the inhibition was 88.6% (active). In the case of `Cc1nc(S(=O)(=O)c2ccc(Br)cc2)nc2c1CCC2`, the inhibition is reported as -6.99%. Work on `CCCn1c(SCC(=O)Nc2cccc(C(=O)OCC)c2)nnc1-c1ccoc1C` yielded an inhibition of 23.8%. With `c1ccc2[nH]c(NCCN3CCOCC3)nc2c1` the inhibition was 0.2%. With `CC(C)C(=O)OCC(=O)Nc1ccc2c(c1)CCC2` the inhibition was -3.35%. For `CCOC(=O)Cc1csc(NC(=O)CSc2ccc(Br)cc2)n1`, the inhibition was 77.7% (active). Work on `O=C(NCCN1CCOCC1)[C@H](Cc1ccccc1)N1C(=O)c2ccccc2C1=O` yielded an inhibition of -3.08%. With `C/C(N)=C(/C#N)C(=O)COC(=O)c1cc(-c2ccccc2)nc2ccc(Br)cc12` the inhibition was -4.87%. Compound `CN(C)c1ccc(C2Nc3ccccc3C(=O)N2NS(=O)(=O)c2ccccc2)cc1` (stereo not given) has an inhibition of 3.72%. For `CN1CCCN(C(=O)C2CCCCC2)CC1`, the inhibition was 0.8%. In the case of `Cc1ccc(NC(=O)Cn2cccc2C2=NC(c3ccccc3)CO2)c(C)c1` (stereo not given), the inhibition is reported as 77.4% (active). Work on `CC1CCCC(C)N1CCCNC(=O)c1cc2c(=O)n(C)c3ccccc3c2n1C` (stereo not given) yielded an inhibition of 8.51%.
